In the library only some 27% were active in any assay of this set; here they are far more common.
CYP2C19 inh: blocks human cytochrome P450 2C19; P33261; CYP2C19 Supersomes, luciferin-H EGE luminescence, 30 min; inhibition, % at 5 µM; actives 21% (n = 96,000); AID 778;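 active = CYP2C19 inhibition above a set limit at 5 µM in the primary screen, cut at about 50% in these data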
sEH act: increases human soluble epoxide hydrolase activity; purified human sEH enzymatic activity, activator screen; activation, % at 2 µM; actives 0.04% (n = 91,000); AID 717; in the data active = activation above about 37%
Target sequence (P34913 whole entry, looked up): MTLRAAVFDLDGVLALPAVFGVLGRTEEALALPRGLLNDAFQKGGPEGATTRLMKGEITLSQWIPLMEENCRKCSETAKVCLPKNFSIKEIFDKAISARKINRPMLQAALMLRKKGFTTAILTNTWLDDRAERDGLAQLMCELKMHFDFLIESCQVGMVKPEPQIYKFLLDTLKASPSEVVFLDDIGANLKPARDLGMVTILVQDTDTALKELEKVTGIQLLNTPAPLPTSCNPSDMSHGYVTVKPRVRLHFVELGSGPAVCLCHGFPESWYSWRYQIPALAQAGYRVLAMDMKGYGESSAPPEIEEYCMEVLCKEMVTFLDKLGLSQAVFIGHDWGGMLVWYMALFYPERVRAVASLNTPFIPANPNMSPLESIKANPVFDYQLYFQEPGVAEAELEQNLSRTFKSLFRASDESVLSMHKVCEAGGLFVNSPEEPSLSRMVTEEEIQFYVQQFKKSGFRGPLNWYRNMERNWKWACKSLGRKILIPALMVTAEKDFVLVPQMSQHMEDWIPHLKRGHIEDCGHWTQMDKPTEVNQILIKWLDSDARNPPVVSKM
CYP2C19 act: increases human CYP2C19 enzyme activity; P33261; recombinant CYP2C19, luciferin-H EGE luminescence; hits give high values; 0 = fully inhibited enzyme, 1 = untreated enzyme; activation factor at 5 µM; 96,000 tested, under 10 active; AID 1025;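 active = activation factor of at least 2 at 5 µM in the primary screen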
CYP2C9 inhib: inhibitors of human CYP2C9; actives 20% (n = 96,000); P11712; CYP2C9 Supersomes, luciferin-H conversion, luminescence; AID 777; inhibition, % at 5 µM;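 active = blocking of liver enzyme CYP2C9 beyond about 50% at 5 µM, limit read from the data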
CYP2C9 act: increases human cytochrome P450 2C9 activity; recombinant CYP2C9, luciferin-H conversion, luminescence; hits give high values; factor 1 = untreated enzyme, 0 = blocked; activation factor at 5 µM; actives 1.4% (n = 96,000); AID 1024;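 active = activation factor of 2 or more for CYP2C9 at a 5 µM dose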
sEH inhibitor: inhibitors of human soluble epoxide hydrolase; recombinant human sEH enzymatic activity assay; inhibition, % at 2 µM; actives 0.34% (n = 91,000); AID 707; in the data active = inhibition above about 80%
Hits are given with their value.

How did Cc1c(Br)ccc(NC(=O)CCN2C(=O)C3C4CCC(C4)C3C2=O)c1C (stereo unspecified) do in these assays?
CYP2C19 inh: inactive; sEH act: inactive; CYP2C19 act: inactive; CYP2C9 inhib: inactive; CYP2C9 act: inactive; sEH inhibitor: inactive

Results for COc1ccc(Cl)cc1NC(=O)c1nc2nc(C)cc(C(F)F)n2n1 ?
CYP2C19 inh: inactive; CYP2C19 act: inactive; CYP2C9 inhib: inactive; CYP2C9 act: 3.6

Results for COc1ccc(Cl)cc1N(C)C(=O)CCc1nc(-c2ccc(C)cc2)no1 ?
CYP2C19 inh: 92; sEH act: inactive; CYP2C19 act: inactive; CYP2C9 inhib: 94; CYP2C9 act: inactive; sEH inhibitor: inactive

How did O=C1CC(NCCC2=CCCCC2)C(=O)N1c1cccc(Cl)c1Cl (stereo unspecified) do in these assays?
CYP2C19 inh: inactive; sEH act: inactive; CYP2C19 act: inactive; CYP2C9 inhib: inactive; CYP2C9 act: inactive; sEH inhibitor: inactive

How did COc1ccc(S(=O)NC2CCCCC2)c(OC)c1C (stereo unspecified) do in these assays?
CYP2C19 inh: inactive; sEH act: inactive; CYP2C19 act: inactive; CYP2C9 inhib: inactive; CYP2C9 act: inactive; sEH inhibitor: inactive

How did CC(C)C(NC(=O)C(c1ccccc1)c1ccccc1)c1nc2ccccc2[nH]1 (stereo unspecified) do in these assays?
CYP2C19 inh: inactive; sEH act: inactive; CYP2C19 act: inactive; CYP2C9 inhib: inactive; CYP2C9 act: inactive; sEH inhibitor: inactive

Results for CSCCC(NC(=O)c1ccc(Cl)cc1)C(=O)NC(C)(C)C (stereo unspecified) ?
CYP2C19 inh: inactive; sEH act: inactive; CYP2C19 act: inactive; CYP2C9 inhib: 62; CYP2C9 act: inactive; sEH inhibitor: inactive

What do the screens show for `COc1ccc(/C(C)=N/NC(=O)c2nc(C)cc(C)n2)cc1`?
CYP2C19 inh: inactive; sEH act: inactive; CYP2C19 act: inactive; CYP2C9 inhib: inactive; CYP2C9 act: 2.3; sEH inhibitor: inactive

How did CS(=O)(=O)N1CCN(c2ccccc2NC(=O)c2ccco2)CC1 do in these assays?
CYP2C19 inh: inactive; sEH act: inactive; CYP2C19 act: inactive; CYP2C9 inhib: inactive; CYP2C9 act: inactive; sEH inhibitor: inactive

Results for CC1(C)Cc2ccccc2C(N)=C1C#N ?
CYP2C19 inh: 94; sEH act: inactive; CYP2C19 act: inactive; CYP2C9 inhib: 78; CYP2C9 act: inactive; sEH inhibitor: inactive

What do the screens show for `NC(=O)NC(=O)COC(=O)c1ccccc1Oc1ccccc1`?
CYP2C19 inh: inactive; CYP2C19 act: inactive; CYP2C9 inhib: inactive; CYP2C9 act: inactive

What do the screens show for `O=C(COC(=O)c1ccccn1)Nc1nccs1`?
CYP2C19 inh: inactive; sEH act: inactive; CYP2C19 act: inactive; CYP2C9 inhib: inactive; CYP2C9 act: inactive; sEH inhibitor: inactive

What do the screens show for `O=S(=O)(NCc1ccc(F)cc1)c1ccc2c(c1)OCCO2`?
CYP2C19 inh: 60; sEH act: inactive; CYP2C19 act: inactive; CYP2C9 inhib: inactive; CYP2C9 act: 2; sEH inhibitor: inactive

How did c1ccc2c(c1)OCC(c1csc3ncnc(N4CCOCC4)c13)O2 (stereo unspecified) do in these assays?
CYP2C19 inh: 78; sEH act: inactive; CYP2C19 act: inactive; CYP2C9 inhib: 50; CYP2C9 act: inactive; sEH inhibitor: inactive

Results for C=CCNCCCCOc1c(Cl)cc(C)cc1Br ?
CYP2C19 inh: 57.2; sEH act: inactive; CYP2C19 act: inactive; CYP2C9 inhib: inactive; CYP2C9 act: inactive; sEH inhibitor: inactive

How did CCOC(=O)N1CCN(C(=O)C2COc3ccccc3O2)CC1 (stereo unspecified) do in these assays?
CYP2C19 inh: inactive; CYP2C19 act: inactive; CYP2C9 inhib: inactive; CYP2C9 act: inactive

Results for COc1ccc(CCNC(=O)CSc2nncn2N)cc1OC ?
CYP2C19 inh: inactive; sEH act: inactive; CYP2C19 act: inactive; CYP2C9 inhib: inactive; CYP2C9 act: inactive; sEH inhibitor: inactive

How did COC(=O)C1=C(C)NC(=O)NC1c1cccc(OC)c1OCc1ccccc1 (stereo unspecified) do in these assays?
CYP2C19 inh: inactive; sEH act: inactive; CYP2C19 act: inactive; CYP2C9 inhib: 77; CYP2C9 act: inactive; sEH inhibitor: inactive

How did COc1cccc(NC(=O)CN(c2cccc(C(F)(F)F)c2)S(C)(=O)=O)c1 do in these assays?
CYP2C19 inh: 88; CYP2C19 act: inactive; CYP2C9 inhib: 70; CYP2C9 act: inactive

Results for Cc1noc(C)c1C(=O)NCc1ccco1 ?
CYP2C19 inh: inactive; sEH act: inactive; CYP2C19 act: inactive; CYP2C9 inhib: inactive; CYP2C9 act: inactive; sEH inhibitor: inactive

What do the screens show for `CCCCCCCCCCS(=O)(=O)N/N=C/c1ccc([N+](=O)[O-])cc1`?
CYP2C19 inh: inactive; sEH act: inactive; CYP2C19 act: inactive; CYP2C9 inhib: inactive; CYP2C9 act: inactive; sEH inhibitor: inactive

What do the screens show for `CCOc1ccc(Cc2c(Cl)nc(N)nc2Cl)cc1`?
CYP2C19 inh: 52.7; sEH act: inactive; CYP2C19 act: inactive; CYP2C9 inhib: inactive; CYP2C9 act: inactive; sEH inhibitor: inactive

What do the screens show for `COc1ccc(C2/C(=C(\O)c3ccc4c(c3)OCCO4)C(=O)C(=O)N2Cc2ccco2)c(OC)c1` (stereo unspecified)?
sEH act: inactive; sEH inhibitor: inactive

How did Cc1ccnc(NS(=O)(=O)c2ccc(N=CC3=C(O)CC(C)(C)CC3=O)cc2)n1 do in these assays?
CYP2C19 inh: inactive; sEH act: inactive; CYP2C19 act: inactive; CYP2C9 inhib: inactive; CYP2C9 act: inactive; sEH inhibitor: inactive

Results for CCOC(=O)c1cccc(NC(=O)C2CCCN(S(=O)(=O)c3c(C)n[nH]c3C)C2)c1 (stereo unspecified) ?
CYP2C19 inh: 66; sEH act: inactive; CYP2C19 act: inactive; CYP2C9 inhib: 88; CYP2C9 act: inactive; sEH inhibitor: inactive

Results for O=C(CN(CC1CCCO1)C(=O)CNS(=O)(=O)c1ccc(Cl)cc1)NCCc1ccccc1 (stereo unspecified) ?
CYP2C19 inh: inactive; sEH act: inactive; CYP2C19 act: inactive; CYP2C9 inhib: inactive; CYP2C9 act: inactive; sEH inhibitor: inactive

What do the screens show for `OCC(O)C(O)C(O)C(O)C1NCCS1` (stereo unspecified)?
CYP2C19 inh: inactive; sEH act: inactive; CYP2C19 act: inactive; CYP2C9 inhib: inactive; CYP2C9 act: inactive; sEH inhibitor: inactive

What do the screens show for `CCOC(=O)N1CCN(Cc2cccs2)CC1`?
CYP2C19 inh: 90; sEH act: inactive; CYP2C19 act: inactive; CYP2C9 inhib: inactive; CYP2C9 act: inactive; sEH inhibitor: inactive

What do the screens show for `COCCn1c(SCC(=O)NCc2ccccc2)nnc1-c1ccco1`?
sEH act: inactive; sEH inhibitor: inactive

Results for Cc1ccc(-c2nnn(CC(=O)N(Cc3ccccc3)C(C(=O)NC3CCCC3)c3ccncc3)n2)o1 (stereo unspecified) ?
CYP2C19 inh: inactive; sEH act: inactive; CYP2C19 act: inactive; CYP2C9 inhib: 55; CYP2C9 act: inactive; sEH inhibitor: inactive

How did O=S(=O)(NCc1cccnc1)c1cc(Cl)ccc1Cl do in these assays?
CYP2C19 inh: inactive; CYP2C19 act: inactive; CYP2C9 inhib: inactive; CYP2C9 act: inactive

How did CCOC(=O)c1[nH]c2cc3c(cc2c1NC(=O)CN1CCc2ccccc2C1)OCO3 do in these assays?
CYP2C19 inh: 68; sEH act: inactive; CYP2C19 act: inactive; CYP2C9 inhib: 55; CYP2C9 act: inactive; sEH inhibitor: inactive
